Laboratory results published in PubChem BioAssay AID1159580 (chemical genetic matrix, 2015).
The campaign covered roughly 5,500 compounds. About 2,000 (36%) were called active. Not shown: some 18% with an inconclusive outcome. No stated cut-off is given here; in the data, active means normalized growth mostly below about 0.91 (no sharp cut-off); inconclusive means no clear call, values can overlap the other calls; inactive means mostly above about 0.92. The list shows a part of the results.

Assay: chemical genetic growth profiling, strain panel (AID 1159580);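 further: tested at 20 µM; growth read once vehicle control cultures reached saturation at 30 °C; 1 = growth at the plate median or of vehicle wells; lower values mean less growth of the strain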
Details: S. cerevisiae deletion strains, growth OD

Measured: normalized growth

C/C=C(/C)C(=O)OC1CCC2(C)C3CCC4C5(O)CC(O)C6(O)C(CN7CC(C)CCC7C6(C)O)C5(O)CC42OC13O (configuration not stated)
inactive: locus YAL021C, strain ccr4, active compounds read low 0.955 | locus YAL026C, strain drs2, active compounds read low 0.954 | locus YAL030W, strain snc1, active compounds read low 1.01 | locus YBL061C, strain skt5, active compounds read low 1.01 | locus YBR009C, strain hhf1, active compounds read low 0.951 | locus YBR023C, strain chs3, active compounds read low 0.992 | locus YBR171W, strain sec66, active compounds read low 0.968 | locus YBR229C, strain ROT2, active compounds read low 0.97 | locus YBR231C, strain swc5, active compounds read low 0.991 | locus YBR279W, strain paf1, active compounds read low 0.99 | locus YCL011C, strain gbp2, active compounds read low 0.993 | locus YCL016C, strain dcc1, active compounds read low 1.01 | locus YCL029C, strain bik1, active compounds read low 0.979 | locus YCL069W, strain vba3, active compounds read low 0.971 | locus YCR088W, strain abp1, active compounds read low 0.993 | locus YDL005C, strain med2, active compounds read low 1.01 | locus YDL035C, strain GPR1, active compounds read low 0.922 | locus YDL040C, strain nat1, active compounds read low 0.994 | locus YDL074C, strain BRE1, active compounds read low 0.844 | locus YDL101C, strain DUN1, active compounds read low 0.95 | locus YDL185W, strain tfp1, active compounds read low 0.994 | locus YDL192W, strain arf1, active compounds read low 0.96 | locus YDR001C, strain nth1, active compounds read low 0.995 | locus YDR069C, strain doa4, active compounds read low 1.01 | locus YDR101C, strain arx1, active compounds read low 0.955 | locus YDR137W, strain rgp1, active compounds read low 0.857 | locus YDR150W, strain NUM1, active compounds read low 0.986 | locus YDR159W, strain sac3, active compounds read low 0.974 | locus YDR162C, strain NBP2, active compounds read low 0.942 | locus YDR195W, strain ref2 1.04 | locus YDR297W, strain sur2, active compounds read low 0.982 | locus YDR318W, strain mcm21, active compounds read low 0.964 | locus YDR334W, strain swr1, active compounds read low 0.977 | locus YDR335W, strain msn5, active compounds read low 0.999 | locus YDR388W, active compounds read low 0.953 | locus YDR392W, strain spt3, active compounds read low 0.95 | locus YDR502C, strain sam2, active compounds read low 0.937 | locus YEL003W, strain gim4, active compounds read low 0.993 | locus YEL037C, strain rad23, active compounds read low 0.984 | locus YEL061C, strain CIN8 (second series), active compounds read low 0.981 | locus YEL061C, strain CIN8, active compounds read low 0.961 | locus YER015W, strain faa2, active compounds read low 0.999 | locus YER016W, strain bim1, active compounds read low 1.07 | locus YER110C, active compounds read low 0.963 | locus YER111C, strain swi4, active compounds read low 0.995 | locus YER155C, strain BEM2 (second series), active compounds read low 0.969 | locus YER155C, strain BEM2, active compounds read low 0.966 | locus YFR010W, strain ubp6, active compounds read low 0.969 | locus YGL078C, strain dbp3, active compounds read low 0.989 | locus YGL086W, strain mad1, active compounds read low 0.953 | locus YGL167C, strain pmr1, active compounds read low 0.996 | locus YGL173C, strain kem1, active compounds read low 0.998 | locus YGL227W, strain vid30, active compounds read low 1 | locus YGL240W, strain doc1, active compounds read low 0.988 | locus YGL248W, strain PDE1, active compounds read low 0.928 | locus YGL253W, strain hxk2, active compounds read low 1 | locus YGR135W, strain pre9, active compounds read low 0.928 | locus YGR252W, strain gcn5, active compounds read low 0.789 | locus YHR013C, strain ard1, active compounds read low 0.995 | locus YHR027C, strain rpn1, active compounds read low 1 | locus YHR030C, strain SLT2, active compounds read low 0.982 | locus YHR079C, strain IRE1 (second series), active compounds read low 0.972 | locus YHR094C, strain hxt1, active compounds read low 0.971 | locus YHR129C, strain ARP1, active compounds read low 0.955 | locus YHR142W, strain chs7, active compounds read low 0.974 | locus YHR200W, strain rpn10, active compounds read low 0.973 | locus YIL066C, strain RNR3, active compounds read low 0.885 | locus YIL073C, strain SPO22, active compounds read low 0.924 | locus YIL125W, strain kgd1, active compounds read low 0.976 | locus YIR030C, strain dcg1, active compounds read low 0.978 | locus YJL092W, strain hpr5, active compounds read low 1 | locus YJL095W, strain BCK1 (second series), active compounds read low 1 | locus YJL095W, strain BCK1, active compounds read low 0.891 | locus YJL115W, strain asf1, active compounds read low 0.985 | locus YJL129C, strain trk1, active compounds read low 1 | locus YJL134W, strain LCB3, active compounds read low 0.983 | locus YJL154C, strain vps35, active compounds read low 0.989 | locus YJL164C, strain tpk1, active compounds read low 0.996 | locus YJL166W, strain qcr8, active compounds read low 0.994 | locus YJL168C, strain set2, active compounds read low 0.976 | locus YJL187C, strain SWE1 (second series), active compounds read low 0.943 | locus YKL009W, strain mrt4, active compounds read low 0.987 | locus YKL068W, active compounds read low 0.961 | locus YKL085W, strain MDH1 (second series), active compounds read low 0.948 | locus YKL085W, strain MDH1, active compounds read low 0.948 | locus YKL160W, strain elf1, active compounds read low 1.02 | locus YKL190W, strain CNB1, active compounds read low 0.979 | locus YKR026C, strain gcn3, active compounds read low 0.988 | locus YKR091W, strain srl3, active compounds read low 1.01 | locus YLL001W, strain dnm1, active compounds read low 0.985 | locus YLL026W, active compounds read low 1 | locus YLL041C, strain sdh2, active compounds read low 0.991 | locus YLR027C, strain aat2, active compounds read low 1 | locus YLR039C, strain RIC1, active compounds read low 0.889 | locus YLR058C, strain SHM2, active compounds read low 0.949 | locus YLR102C, strain apc9, active compounds read low 0.972 | locus YLR221C, strain rsa3, active compounds read low 0.968 | locus YLR258W, strain gsy2, active compounds read low 0.998 | locus YLR262C, strain YPT6, active compounds read low 1 | locus YLR268W, strain sec22, active compounds read low 0.938 | locus YLR320W, strain mms22, active compounds read low 0.959 | locus YLR342W, strain FKS1, active compounds read low 1 | locus YLR357W, strain rsc2, active compounds read low 1.02 | locus YLR370C, strain arc18, active compounds read low 0.994 | locus YLR371W, strain rom2, active compounds read low 0.985 | locus YLR384C, strain iki3, active compounds read low 0.991 | locus YML016C, strain PPZ1, active compounds read low 0.969 | locus YML032C, strain rad52, active compounds read low 0.935 | locus YML120C, strain ndi1, active compounds read low 0.997 | locus YML124C, strain tub3, active compounds read low 0.97 | locus YMR058W, strain fet3, active compounds read low 0.993 | locus YMR078C, strain ctf18, active compounds read low 0.968 | locus YMR125W, strain sto1, active compounds read low 0.991 | locus YMR129W, active compounds read low 1 | locus YMR205C, strain PFK2, active compounds read low 0.986 | locus YMR223W, strain ubp8, active compounds read low 0.957 | locus YMR231W, strain pep5, active compounds read low 1 | locus YMR263W, strain SAP30, active compounds read low 0.943 | locus YMR307W, strain GAS1, active compounds read low 0.626 | locus YNL067W, strain RPL9B, active compounds read low 0.962 | locus YNL071W, strain lat1, active compounds read low 0.98 | locus YNL209W, strain ssb2, active compounds read low 0.997 | locus YNL233W, strain BNI4, active compounds read low 0.908 | locus YNL248C, strain rpa49, active compounds read low 0.973 | locus YNL250W, strain rad50, active compounds read low 0.992 | locus YNL271C, strain bni1, active compounds read low 0.996 | locus YNL298W, strain CLA4, active compounds read low 0.967 | locus YNL322C, strain KRE1 (second series), active compounds read low 1.03 | locus YNL322C, strain KRE1, active compounds read low 0.947 | locus YNR049C, strain mso1, active compounds read low 1.02 | locus YNR052C, strain pop2, active compounds read low 1.02 | locus YOL006C, strain TOP1, active compounds read low 0.627 | locus YOL012C, strain htz1 0.727 | locus YOL147C, strain pex11, active compounds read low 0.96 | locus YOR001W, strain rrp6, active compounds read low 0.937 | locus YOR061W, strain CKA2, active compounds read low 0.975 | locus YOR069W, strain VPS5, active compounds read low 0.981 | locus YOR070C, strain gyp1, active compounds read low 0.987 | locus YOR080W, strain dia2, active compounds read low 1 | locus YOR083W, strain WHI5, active compounds read low 1.03 | locus YOR106W, strain vam3, active compounds read low 1.02 | locus YOR136W, strain idh2, active compounds read low 0.979 | locus YOR144C, strain elg1, active compounds read low 0.963 | locus YOR265W, strain rbl2, active compounds read low 0.984 | locus YOR270C, strain vph1, active compounds read low 0.94 | locus YOR290C, strain snf2, active compounds read low 1.03 | locus YOR316C, strain cot1, active compounds read low 0.969 | locus YPL051W, strain arl3, active compounds read low 1.02 | locus YPL055C, strain LGE1, active compounds read low 0.877 | locus YPL078C, strain atp4, active compounds read low 1.01 | locus YPL106C, strain sse1, active compounds read low 1.01 | locus YPL240C, strain hsp82, active compounds read low 0.988 | locus YPR119W, strain clb2, active compounds read low 0.969 | locus YPR141C, strain kar3, active compounds read low 0.978 | locus YPR163C, strain tif3, active compounds read low 0.964 | locus YPR167C, strain met16, active compounds read low 0.967 | strain wtn01, active compounds read low 0.949
active: locus YBR021W, strain FUR4, active compounds read low 0.747 | locus YER167W, strain BCK2, active compounds read low 0.852 | locus YJR043C, strain POL32, active compounds read low 0.845 | locus YKR001C, strain vps1, active compounds read low 0.821 | locus YLR262C, strain YPT6 (second series), active compounds read low 0.82 | locus YLR330W, strain CHS5, active compounds read low 0.902 | locus YLR342W, strain FKS1 (second series), active compounds read low 0.715 | locus YLR418C, strain cdc73, active compounds read low 0.705 | locus YNL307C, strain MCK1, active compounds read low 0.83 | locus YOR184W, strain ser1, active compounds read low 0.815
